For 39 molecules, binding signal results are on record in paper PMC9911399, “Two distinct binding modes provide the RNA-binding protein RbFox with extraordinary sequence specificity”.

Substitutions are numbered along the chain they refer to; changes in the protein carry UniProt numbers. In all, about 16,000 sequences were measured (“ka relative to ugcaugu”: median about 0.0091, highest 2% from about 0.032 on). For the sample, the highest values were picked, then their nearest neighbours and some sequences at random.

To fix the notation:
B1: ACAACCU (DNA:RNA)
RNA: GGGAGACCGGAAUUCAGAUUGUCCACAACCUUUAAAUCCCGUCGUAGCCACCA
DNA 1: CAATCTGAATTCCGGTCTCCC
DNA 2: TGGTGGCTACGACGGGATT
B2: AGCGAAA (DNA:RNA)
RNA: B1 RNA with C26G, A27C, A28G, C29A, C30A, U31A
DNA 1: CAATCTGAATTCCGGTCTCCC
DNA 2: TGGTGGCTACGACGGGATT
B3: UUUUUGU (DNA:RNA)
RNA: B1 RNA with A25U, C26U, A27U, A28U, C29U, C30G
DNA 1: CAATCTGAATTCCGGTCTCCC
DNA 2: TGGTGGCTACGACGGGATT
B4: UCGUCCC (DNA:RNA)
RNA: B1 RNA with A25U, A27G, A28U, U31C
DNA 1: CAATCTGAATTCCGGTCTCCC
DNA 2: TGGTGGCTACGACGGGATT
B5: ACAGACA (DNA:RNA)
RNA: B1 RNA with A28G, C29A, U31A
DNA 1: CAATCTGAATTCCGGTCTCCC
DNA 2: TGGTGGCTACGACGGGATT
B6: UCACUAC (DNA:RNA)
RNA: B1 RNA with A25U, A28C, C29U, C30A, U31C
DNA 1: CAATCTGAATTCCGGTCTCCC
DNA 2: TGGTGGCTACGACGGGATT
B7: GGCAAAG (DNA:RNA)
RNA: B1 RNA with A25G, C26G, A27C, C29A, C30A, U31G
DNA 1: CAATCTGAATTCCGGTCTCCC
DNA 2: TGGTGGCTACGACGGGATT
B8: UGGAGUG (DNA:RNA)
RNA: B1 RNA with A25U, C26G, A27G, C29G, C30U, U31G
DNA 1: CAATCTGAATTCCGGTCTCCC
DNA 2: TGGTGGCTACGACGGGATT
B9: UGUUGUC (DNA:RNA)
RNA: GGGAGACCGGAAUUCAGAUUGUCCUGUUGUCUUAAAUCCCGUCGUAGCCACCA
DNA 1: CAATCTGAATTCCGGTCTCCC
DNA 2: TGGTGGCTACGACGGGATT
B10: UGUCGUG (DNA:RNA)
RNA: B9 RNA with U28C, C31G
DNA 1: CAATCTGAATTCCGGTCTCCC
DNA 2: TGGTGGCTACGACGGGATT
B11: UGGAUCU (DNA:RNA)
RNA: B1 RNA with A25U, C26G, A27G, C29U
DNA 1: CAATCTGAATTCCGGTCTCCC
DNA 2: TGGTGGCTACGACGGGATT
B12: UGGAGAA (DNA:RNA)
RNA: B9 RNA with U27G, U28A, U30A, C31A
DNA 1: CAATCTGAATTCCGGTCTCCC
DNA 2: TGGTGGCTACGACGGGATT
B13: UGGAGAG (DNA:RNA)
RNA: B9 RNA with U27G, U28A, U30A, C31G
DNA 1: CAATCTGAATTCCGGTCTCCC
DNA 2: TGGTGGCTACGACGGGATT
B14: UGUCGUC (DNA:RNA)
RNA: B9 RNA with U28C
DNA 1: CAATCTGAATTCCGGTCTCCC
DNA 2: TGGTGGCTACGACGGGATT
B15: UGGAUCG (DNA:RNA)
RNA: B1 RNA with A25U, C26G, A27G, C29U, U31G
DNA 1: CAATCTGAATTCCGGTCTCCC
DNA 2: TGGTGGCTACGACGGGATT
B16: UGGAGAU (DNA:RNA)
RNA: B9 RNA with U27G, U28A, U30A, C31U
DNA 1: CAATCTGAATTCCGGTCTCCC
DNA 2: TGGTGGCTACGACGGGATT
B17: UGGAAUG (DNA:RNA)
RNA: B9 RNA with U27G, U28A, G29A, C31G
DNA 1: CAATCTGAATTCCGGTCTCCC
DNA 2: TGGTGGCTACGACGGGATT
B18: UGGAUCC (DNA:RNA)
RNA: B9 RNA with U27G, U28A, G29U, U30C
DNA 1: CAATCTGAATTCCGGTCTCCC
DNA 2: TGGTGGCTACGACGGGATT
B19: UGUCUUG (DNA:RNA)
RNA: B9 RNA with U28C, G29U, C31G
DNA 1: CAATCTGAATTCCGGTCTCCC
DNA 2: TGGTGGCTACGACGGGATT
B20: CAGAAAA (DNA:RNA)
RNA: B1 RNA with A25C, C26A, A27G, C29A, C30A, U31A
DNA 1: CAATCTGAATTCCGGTCTCCC
DNA 2: TGGTGGCTACGACGGGATT
B21: UGGGUAG (DNA:RNA)
RNA: B9 RNA with U27G, U28G, G29U, U30A, C31G
DNA 1: CAATCTGAATTCCGGTCTCCC
DNA 2: TGGTGGCTACGACGGGATT
B22: CCCAAGA (DNA:RNA)
RNA: B1 RNA with A25C, A27C, C29A, C30G, U31A
DNA 1: CAATCTGAATTCCGGTCTCCC
DNA 2: TGGTGGCTACGACGGGATT
B23: UCGCCGG (DNA:RNA)
RNA: B1 RNA with A25U, A27G, A28C, C30G, U31G
DNA 1: CAATCTGAATTCCGGTCTCCC
DNA 2: TGGTGGCTACGACGGGATT
B24: CUAGUGU (DNA:RNA)
RNA: B1 RNA with A25C, C26U, A28G, C29U, C30G
DNA 1: CAATCTGAATTCCGGTCTCCC
DNA 2: TGGTGGCTACGACGGGATT
B25: UGCUCCU (DNA:RNA)
RNA: B1 RNA with A25U, C26G, A27C, A28U
DNA 1: CAATCTGAATTCCGGTCTCCC
DNA 2: TGGTGGCTACGACGGGATT
B26: GAUCGAC (DNA:RNA)
RNA: B9 RNA with U25G, G26A, U28C, U30A
DNA 1: CAATCTGAATTCCGGTCTCCC
DNA 2: TGGTGGCTACGACGGGATT
B27: GAGAGCC (DNA:RNA)
RNA: B1 RNA with A25G, C26A, A27G, C29G, U31C
DNA 1: CAATCTGAATTCCGGTCTCCC
DNA 2: TGGTGGCTACGACGGGATT
B28: GCAUGUU (DNA:RNA)
RNA: B1 RNA with A25G, A28U, C29G, C30U
DNA 1: CAATCTGAATTCCGGTCTCCC
DNA 2: TGGTGGCTACGACGGGATT
B29: GCAUUGU (DNA:RNA)
RNA: B1 RNA with A25G, A28U, C29U, C30G
DNA 1: CAATCTGAATTCCGGTCTCCC
DNA 2: TGGTGGCTACGACGGGATT
B30: ACGCAUA (DNA:RNA)
RNA: B1 RNA with A27G, A28C, C29A, C30U, U31A
DNA 1: CAATCTGAATTCCGGTCTCCC
DNA 2: TGGTGGCTACGACGGGATT
B31: GCAAUGU (DNA:RNA)
RNA: B1 RNA with A25G, C29U, C30G
DNA 1: CAATCTGAATTCCGGTCTCCC
DNA 2: TGGTGGCTACGACGGGATT
B32: CGCAUUG (DNA:RNA)
RNA: B9 RNA with U25C, U27C, U28A, G29U, C31G
DNA 1: CAATCTGAATTCCGGTCTCCC
DNA 2: TGGTGGCTACGACGGGATT
B33: CCCCGCA (DNA:RNA)
RNA: B1 RNA with A25C, A27C, A28C, C29G, U31A
DNA 1: CAATCTGAATTCCGGTCTCCC
DNA 2: TGGTGGCTACGACGGGATT
B34: CCGCAUG (DNA:RNA)
RNA: B1 RNA with A25C, A27G, A28C, C29A, C30U, U31G
DNA 1: CAATCTGAATTCCGGTCTCCC
DNA 2: TGGTGGCTACGACGGGATT
B35: GCAUAGU (DNA:RNA)
RNA: B1 RNA with A25G, A28U, C29A, C30G
DNA 1: CAATCTGAATTCCGGTCTCCC
DNA 2: TGGTGGCTACGACGGGATT
B36: GCCAUGU (DNA:RNA)
RNA: B1 RNA with A25G, A27C, C29U, C30G
DNA 1: CAATCTGAATTCCGGTCTCCC
DNA 2: TGGTGGCTACGACGGGATT
B37: CGCAUGU (DNA:RNA)
RNA: B1 RNA with A25C, C26G, A27C, C29U, C30G
DNA 1: CAATCTGAATTCCGGTCTCCC
DNA 2: TGGTGGCTACGACGGGATT
B38: ACGCAUC (DNA:RNA)
RNA: B1 RNA with A27G, A28C, C29A, C30U, U31C
DNA 1: CAATCTGAATTCCGGTCTCCC
DNA 2: TGGTGGCTACGACGGGATT
B39: ACGCAUG (DNA:RNA)
RNA: B1 RNA with A27G, A28C, C29A, C30U, U31G
DNA 1: CAATCTGAATTCCGGTCTCCC
DNA 2: TGGTGGCTACGACGGGATT

In the assay the target is T1, RBFOX1 RRM (Homo sapiens, UniProt Q9NWB1 109-208).
T1 sequence: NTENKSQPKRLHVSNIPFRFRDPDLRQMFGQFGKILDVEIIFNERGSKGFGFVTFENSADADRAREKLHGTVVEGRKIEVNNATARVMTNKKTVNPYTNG
Put plainly: EMSA; HiTS-Eq, 1 nM pool, 10 min; buffer printed only for the single-RNA assays: 10 mM Tris pH 7.5, 150 mM NaCl, 3.4 mM EDTA, 0.001% NP-40, 30 C. To be noted: tags: His6 N-terminal (pET28a); label: 5' 32P. In short, it runs like this:
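Purified wild-type or mutant RbFox RRM at increasing concentrations was equilibrated with 1 nM of 5′-radiolabelled RNA carrying 7 randomized nucleotides for 10 min in 50 µL. Unbound RNA was separated by 8% native PAGE and sequenced. Relative association constants came from read-count changes of each RNA species compared with the control reaction, normalised to the cognate motif.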
(In EMSA bound probe runs differently from free probe, usually more slowly.)
With B1, the binding signal was 0.000511 KA relative to UGCAUGU.

B2: the binding signal is 0.0048 KA relative to UGCAUGU.

In the case of B3, the binding signal is 0.0281 KA relative to UGCAUGU.

Turning to B4, the binding signal is 0.00735 KA relative to UGCAUGU.

Consider B5, for which the binding signal was 0.00018 KA relative to UGCAUGU.

Take B6: the binding signal is 0.000713 KA relative to UGCAUGU.

On to B7, for which the binding signal was 0.00447 KA relative to UGCAUGU.

Turning to B8, the binding signal was 0.0323 KA relative to UGCAUGU.

B9: the binding signal is 0.0242 KA relative to UGCAUGU.

In the case of B10, the binding signal is 0.0277 KA relative to UGCAUGU.

As to B11, the binding signal is 0.0236 KA relative to UGCAUGU.

As to B12, the binding signal is 0.0194 KA relative to UGCAUGU.

Turning to B13, the binding signal is 0.0249 KA relative to UGCAUGU.

Regarding B14, the binding signal was 0.0214 KA relative to UGCAUGU.

In the case of B15, the binding signal was 0.0333 KA relative to UGCAUGU.

On to B16, for which the binding signal is 0.0283 KA relative to UGCAUGU.

As for B17, the binding signal is 0.0953 KA relative to UGCAUGU.

On to B18, for which the binding signal was 0.0229 KA relative to UGCAUGU.

Consider B19, for which the binding signal was 0.0447 KA relative to UGCAUGU.

For the molecule B20, the binding signal was 0.000855 KA relative to UGCAUGU.

Turning to B21, the binding signal was 0.0258 KA relative to UGCAUGU.

For B22, the binding signal was 0.00241 KA relative to UGCAUGU.

Take B23: the binding signal was 0.0169 KA relative to UGCAUGU.

In the case of B24, the binding signal is 0.0159 KA relative to UGCAUGU.

On to B25, for which the binding signal is 0.0145 KA relative to UGCAUGU.

Regarding B26, the binding signal was 0.0165 KA relative to UGCAUGU.

For the molecule B27, the binding signal is 0.0145 KA relative to UGCAUGU.

B28: the binding signal was 0.635 KA relative to UGCAUGU.

As for B29, the binding signal is 0.0129 KA relative to UGCAUGU.

Turning to B30, the binding signal is 0.00394 KA relative to UGCAUGU.

With B31, the binding signal was 0.01 KA relative to UGCAUGU.

Take B32: the binding signal was 0.0131 KA relative to UGCAUGU.

For B33, the binding signal is 0.0132 KA relative to UGCAUGU.

Turning to B34, the binding signal was 0.806 KA relative to UGCAUGU.

For B35, the binding signal is 0.0104 KA relative to UGCAUGU.

For the molecule B36, the binding signal is 0.0117 KA relative to UGCAUGU.

For B37, the binding signal is 0.735 KA relative to UGCAUGU.

For the molecule B38, the binding signal is 0.00881 KA relative to UGCAUGU.

For the molecule B39, the binding signal is 0.697 KA relative to UGCAUGU.
